Screening results as filed in PubChem BioAssay.
This is a sample that favours compounds with a hit; in the whole collection about 1.5% have one here.
GLD-1 TGE inh – GLD-1-TGE RNA interaction inhibition (C. elegans); Q17339; purified GLD-1 + fluorescein TGE RNA, fluorescence polarization; inhibition, % at 5.96 µM; 320,000 compounds, 0.44% hits; AID 2280;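 active = percent inhibition above a per-plate cutoff, the plate mean of test compounds plus 3 SD, cut at about 30% in these data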;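 note: 0% = DMSO wells with GLD-1 and probe and 100% = wells lacking GLD-1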
eLon inh – inhibitors of E. coli Lon protease; P0A9M0; purified E. coli Lon protease, fluorescence polarization; inhibition, % at 7.94 µM; 360,000 compounds, 0.42% hits; in the data active = inhibition above about 13%, passing the limit was not always enough;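 note: 0% = enzyme with probe and DMSO and 100% = no enzyme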
MEX-5 binding – C. elegans MEX-5 TCR-2 RNA binding activity; Q9XUB2; MEX-5/FITC-TCR2 RNA binding, fluorescence polarization; stronger effect = lower value; activity score (negative = inhibition of binding), % at 10 µM; 300,000 compounds, 0.38% hits;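 active = inhibition past about -25% in most replicates, and total fluorescence under double the plate's negative control median, limit read from the data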;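 note: 0% = DMSO and -100% = 5 µM competing unlabeled TCR2 RNA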
MCL1-BIM inh – MCL1-BIM-BH3 interaction inhibition (human) | Q07820 | GST-MCL1 / FITC-Bim-BH3 fluorescence polarization | inhibition, % at 10.9 µM | 320,000 compounds, 0.68% hits | AID 2057;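 active = inhibition above the mean inhibition of all tested compounds plus 3 SD, set per campaign, cut at about 40% in these data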;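 note: 0% = DMSO wells and 100% = unlabeled Bim-BH3 peptide control; higher means more loss of mP so more displacement of Bim peptide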
Target sequence (Q07820 whole entry, looked up): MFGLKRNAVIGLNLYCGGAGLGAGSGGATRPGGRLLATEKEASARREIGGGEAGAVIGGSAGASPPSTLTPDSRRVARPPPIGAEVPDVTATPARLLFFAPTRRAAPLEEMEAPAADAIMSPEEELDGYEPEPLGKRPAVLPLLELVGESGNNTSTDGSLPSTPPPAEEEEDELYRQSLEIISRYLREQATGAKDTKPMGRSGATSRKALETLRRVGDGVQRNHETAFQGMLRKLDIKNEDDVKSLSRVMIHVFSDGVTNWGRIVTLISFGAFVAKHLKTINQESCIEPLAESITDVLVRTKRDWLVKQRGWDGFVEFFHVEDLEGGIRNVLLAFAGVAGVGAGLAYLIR
EBV gp42 inh – blocks Epstein-Barr virus glycoprotein 42 binding | Fluorescence polarization binding assay, mP read-out | inhibition, % (tested at 21.74 µM) | 220,000 compounds, 0.42% hits; in the data active = inhibition above about 50%
BCLXL inh – blocks human Bcl-xL binding to Bim BH3 peptide. Q07817. GST-Bcl-xL / FITC-Bim BH3 peptide fluorescence polarization. inhibition, % at 10.9 µM. 320,000 compounds, 0.7% hits. AID 2129;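 active = inhibition above the mean of all tested compounds plus 3 SD, cutoff set per campaign, cut at about 30% in these data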;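 note: 0% = DMSO wells and 100% = unlabeled Bim-BH3 peptide competitor; inhibitors lower millipolarization by displacing the labeled peptide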
An asterisk follows results filed as active.

What do the screens show for `Fc1ccccc1/C=N/Nc1ncnc2nc[nH]c12`?
GLD-1 TGE inh: 6; eLon inh: -5; MEX-5 binding: -8; MCL1-BIM inh: 3; EBV gp42 inh: 59*; BCLXL inh: 2

How did O=C(CC(=O)NN=C1CCCCCC1)NCc1cccnc1 do in these assays?
GLD-1 TGE inh: 2; eLon inh: -6; MEX-5 binding: 0; MCL1-BIM inh: 2; EBV gp42 inh: 0; BCLXL inh: 5

Results for CCN(CC)c1ccc(N)cc1 ?
GLD-1 TGE inh: -9; eLon inh: -19; MCL1-BIM inh: -13; BCLXL inh: -4

What do the screens show for `O=C1C2C3C=CC(C3=C(c3ccccc3)c3ccccc3)C2C(=O)N1CCO` (stereo not given)?
GLD-1 TGE inh: -5; eLon inh: 3; MEX-5 binding: -1; MCL1-BIM inh: 5; EBV gp42 inh: -6; BCLXL inh: 4

How did CCCCC1=CC2=CC(=O)C(C)(OC(=O)CC)C(=O)C2=CN1c1cccc(C#N)c1 (stereo not given) do in these assays?
GLD-1 TGE inh: 40*; eLon inh: -17; MEX-5 binding: -6; MCL1-BIM inh: 32; BCLXL inh: 31*

What do the screens show for `CC(=O)N1CCN(c2ccc(NCc3ccco3)cc2)CC1`?
GLD-1 TGE inh: 3; eLon inh: 2; MCL1-BIM inh: 8; BCLXL inh: 7

What do the screens show for `O=C1C2C(C(=O)N1Cc1ccco1)C1C=CC2C12CC2` (stereo not given)?
GLD-1 TGE inh: -3; eLon inh: -2; MEX-5 binding: 1; MCL1-BIM inh: -6; EBV gp42 inh: -2; BCLXL inh: 1

How did CCn1c(C)nc2cc(N)ccc21 do in these assays?
GLD-1 TGE inh: -1; eLon inh: -13; MEX-5 binding: -51*; MCL1-BIM inh: 7; EBV gp42 inh: -24; BCLXL inh: 3

What do the screens show for `Cc1cc(Cl)ccc1Nc1ncccc1C(N)=O`?
GLD-1 TGE inh: 1; eLon inh: -8; MEX-5 binding: -1; MCL1-BIM inh: -2; EBV gp42 inh: 6; BCLXL inh: 3

Results for CN1/C(=C\C=C2/C(=O)Oc3ccccc3C2=O)C(C)(C)c2ccccc21 ?
GLD-1 TGE inh: -127; MEX-5 binding: 11; MCL1-BIM inh: 8; EBV gp42 inh: 18; BCLXL inh: 47*

How did COc1ccccc1OCC(=O)Nc1sc2c(c1C(N)=O)CCC2 do in these assays?
GLD-1 TGE inh: -1; eLon inh: -10

Results for CN(C)Cc1c(O)ccc2c(=O)c(-c3ccc(Cl)cc3)coc12 ?
GLD-1 TGE inh: 3; eLon inh: -2; MEX-5 binding: -2; MCL1-BIM inh: 3; BCLXL inh: 7

How did Cc1ccc(NC(=O)CCS(=O)(=O)c2cc3c(cc2Cl)NC(=O)CO3)cc1 do in these assays?
GLD-1 TGE inh: 4; eLon inh: -4; MEX-5 binding: -26*; MCL1-BIM inh: 2; BCLXL inh: 5

Results for COc1cccc(C(=O)CC(C(=O)O)c2ccc(F)cc2)c1 (stereo not given) ?
GLD-1 TGE inh: -2; eLon inh: 5; MEX-5 binding: -2; MCL1-BIM inh: -5; EBV gp42 inh: -19; BCLXL inh: -4

Results for Cc1c(C(=O)NCCSCc2c(F)cccc2Cl)cnn1-c1ccc(Cl)cc1 ?
GLD-1 TGE inh: 2; eLon inh: 11; MEX-5 binding: -4; MCL1-BIM inh: 2; EBV gp42 inh: 52*; BCLXL inh: 0

Results for Cc1ccc(CNC(=O)c2ccc(Br)o2)cc1 ?
GLD-1 TGE inh: -4; eLon inh: -1; MEX-5 binding: 0; MCL1-BIM inh: 4; EBV gp42 inh: -33; BCLXL inh: 1

How did CCc1ccc(S(=O)(=O)Nc2ccc(O)c3ccccc23)cc1 do in these assays?
GLD-1 TGE inh: 2; eLon inh: 33; MEX-5 binding: -3; MCL1-BIM inh: 11; BCLXL inh: 6

What do the screens show for `CCc1ccc(S(=O)(=O)Nc2cc(SCC(=O)O)c(O)c3ccccc23)cc1`?
GLD-1 TGE inh: -1; eLon inh: 8; MEX-5 binding: -52*; MCL1-BIM inh: 28; EBV gp42 inh: -10; BCLXL inh: 25

Results for COC(=O)CCC(=O)OC1(C)C(=O)C=C2C=C(C3CC3)N(Cc3ccc(OC)cc3)C=C2C1=O (stereo not given) ?
GLD-1 TGE inh: 27; eLon inh: 3; MEX-5 binding: -16; MCL1-BIM inh: 35; EBV gp42 inh: 22; BCLXL inh: 37*
